# In ChEMBL document CHEMBL3988442, “University of Dundee, Small-Polar-MMV Screening Library” (2021):
# For part of these data: Potency and affinity values are given separately.
# Legend:
# Parameters in all cases: scale not given: direction of the effect not stated beside the values
# [1] = target: Protein translocase subunit SecA (Escherichia coli (strain K12)) (UniProt P10408); assay: Assay to Identify E. coli SecA ATPase Inhibitors; type: functional; conditions: 30 µM
# [2] = target: T1, Ubiquitin-activating enzyme e1, putative (Leishmania donovani (strain BPK282A1)) (UniProt E9BSI1); assay: Leishmania donovani Ubiquitin Activating Enzyme (LdE1); type: functional; conditions: 30 µM
# T1 sequence (whole entry): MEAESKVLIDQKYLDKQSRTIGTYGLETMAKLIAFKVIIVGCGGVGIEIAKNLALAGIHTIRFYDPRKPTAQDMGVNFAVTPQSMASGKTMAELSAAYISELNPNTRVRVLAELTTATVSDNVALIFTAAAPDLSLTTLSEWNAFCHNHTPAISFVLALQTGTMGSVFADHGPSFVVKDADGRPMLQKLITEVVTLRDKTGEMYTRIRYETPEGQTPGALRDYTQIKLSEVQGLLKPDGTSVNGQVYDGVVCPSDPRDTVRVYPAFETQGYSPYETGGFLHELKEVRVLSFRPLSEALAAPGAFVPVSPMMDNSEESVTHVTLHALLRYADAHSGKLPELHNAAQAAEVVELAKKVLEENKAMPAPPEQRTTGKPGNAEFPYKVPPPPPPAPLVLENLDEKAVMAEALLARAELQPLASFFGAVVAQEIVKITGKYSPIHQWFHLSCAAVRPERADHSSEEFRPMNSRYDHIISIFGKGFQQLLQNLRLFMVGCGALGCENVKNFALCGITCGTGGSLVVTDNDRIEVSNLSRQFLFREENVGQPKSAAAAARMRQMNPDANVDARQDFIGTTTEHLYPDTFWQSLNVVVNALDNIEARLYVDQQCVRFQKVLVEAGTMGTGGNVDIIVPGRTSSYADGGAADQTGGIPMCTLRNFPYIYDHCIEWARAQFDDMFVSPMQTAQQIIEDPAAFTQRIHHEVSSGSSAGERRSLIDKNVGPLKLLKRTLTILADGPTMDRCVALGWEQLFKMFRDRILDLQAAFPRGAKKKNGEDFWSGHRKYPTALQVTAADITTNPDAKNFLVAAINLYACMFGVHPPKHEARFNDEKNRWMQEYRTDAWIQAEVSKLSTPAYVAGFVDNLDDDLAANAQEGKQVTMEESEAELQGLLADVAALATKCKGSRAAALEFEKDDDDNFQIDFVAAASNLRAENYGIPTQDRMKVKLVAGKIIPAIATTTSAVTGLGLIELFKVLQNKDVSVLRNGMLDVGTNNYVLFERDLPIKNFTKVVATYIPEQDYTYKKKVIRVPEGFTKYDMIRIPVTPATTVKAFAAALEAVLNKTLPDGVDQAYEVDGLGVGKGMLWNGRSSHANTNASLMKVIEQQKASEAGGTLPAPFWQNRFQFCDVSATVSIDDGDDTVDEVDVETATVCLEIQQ
# [3] = target: AMP-activated protein kinase, AMPK (Homo sapiens) (UniProt P54646+O43741+P54619+Q9UGJ0+Q9Y478+Q13131+Q9UGI9); assay: AMP-dependent Kinase enzyme assay. An in vitro enzyme assay that detects ADP turnover that is directly proportional to AMPK activity. This uses naive AMPK that is activated during the assay with MK-8722; type: functional; conditions: 30 µM
# [4] = target: Sialic acid-binding Ig-like lectin 9 (Homo sapiens) (UniProt Q9Y336); assay: Hs-Siglec9 ALPHAscreen SOP 20170721; conditions: 10 µM
# Trypanosoma cruzi = assay: Trypanosoma cruzi phosphomannomutase and mannose-1-phosphate guanylyltransferase assay; type: functional; conditions: 10 µM
# [5] = target: T2, Arginase-2, mitochondrial (Homo sapiens) (UniProt P78540); assay: in vitro enzyme assay to detect the production of urea directly proportional to the activity of Arginase II; type: functional; conditions: 33.3 µM; also: in the data most compounds retested in dose-response had high values
# T2 sequence (whole entry): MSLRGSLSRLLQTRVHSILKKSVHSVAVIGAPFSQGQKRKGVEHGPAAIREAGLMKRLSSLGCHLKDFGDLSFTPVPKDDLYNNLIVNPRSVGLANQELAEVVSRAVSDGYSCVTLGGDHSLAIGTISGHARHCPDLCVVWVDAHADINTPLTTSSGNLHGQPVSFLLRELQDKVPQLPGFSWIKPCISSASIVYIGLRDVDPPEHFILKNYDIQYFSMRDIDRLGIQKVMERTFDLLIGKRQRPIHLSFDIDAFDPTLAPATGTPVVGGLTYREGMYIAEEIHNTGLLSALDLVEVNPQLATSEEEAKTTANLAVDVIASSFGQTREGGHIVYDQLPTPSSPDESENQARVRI
# [6] = target: T3, Proteasome subunit beta (Trypanosoma cruzi) (UniProt O96673); assay: Trypanosoma cruzi proteasome chymotrypsin-like activity (TcProtChymo) assay.; also: in the data most compounds retested in dose-response had high values; type: functional; conditions: 9.37 µM
# T3 sequence (whole entry): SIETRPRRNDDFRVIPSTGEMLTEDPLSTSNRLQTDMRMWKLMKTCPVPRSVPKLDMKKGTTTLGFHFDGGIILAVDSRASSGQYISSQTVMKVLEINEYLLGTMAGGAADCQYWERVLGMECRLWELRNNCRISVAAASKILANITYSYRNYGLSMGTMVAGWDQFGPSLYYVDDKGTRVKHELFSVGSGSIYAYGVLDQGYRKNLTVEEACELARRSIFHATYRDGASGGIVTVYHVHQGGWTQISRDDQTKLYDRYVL
# Homo sapiens = species on record: Homo sapiens; assay: To identify inhibition of the IFN signalling (Jak-Stat) pathway via expression of an eGFP reporter gene under the control of an IFN-stimulated response element (ISRE) containing MxA promoter.; type: functional; conditions: 30 µM
# [7] = target: T4, Tyrosyl-tRNA synthetase, putative (Trypanosoma cruzi (strain CL Brener)) (UniProt Q4DSP6); assay: Trypanosoma cruzi tyrosyl tRNA synthetase (TcYRS) _High Tyrosine SOP; type: functional; conditions: 30 µM; also: in the data most compounds retested in dose-response had high values
# T4 sequence (whole entry): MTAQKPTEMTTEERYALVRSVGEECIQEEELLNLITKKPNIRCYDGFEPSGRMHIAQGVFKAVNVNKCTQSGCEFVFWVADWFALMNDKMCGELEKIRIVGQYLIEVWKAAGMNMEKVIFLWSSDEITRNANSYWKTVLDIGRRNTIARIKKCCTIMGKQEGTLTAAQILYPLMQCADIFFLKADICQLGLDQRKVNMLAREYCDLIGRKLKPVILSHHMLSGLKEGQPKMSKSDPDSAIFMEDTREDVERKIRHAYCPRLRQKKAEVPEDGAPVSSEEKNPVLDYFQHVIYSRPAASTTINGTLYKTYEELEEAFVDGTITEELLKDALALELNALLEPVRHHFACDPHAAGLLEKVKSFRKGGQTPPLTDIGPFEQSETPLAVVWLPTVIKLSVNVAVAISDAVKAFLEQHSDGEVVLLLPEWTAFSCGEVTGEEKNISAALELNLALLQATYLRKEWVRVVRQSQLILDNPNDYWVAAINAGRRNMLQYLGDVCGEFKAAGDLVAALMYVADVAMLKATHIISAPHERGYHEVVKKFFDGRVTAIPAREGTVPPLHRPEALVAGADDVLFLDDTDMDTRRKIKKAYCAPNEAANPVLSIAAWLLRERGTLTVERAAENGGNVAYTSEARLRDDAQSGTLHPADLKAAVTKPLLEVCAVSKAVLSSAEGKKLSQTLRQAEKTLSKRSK
# [8] = target: T4, Tyrosyl-tRNA synthetase, putative (Trypanosoma cruzi (strain CL Brener)); assay: Trypanosoma cruzi tyrosyl tRNA synthetase (TcYRS) SOP; type: functional; conditions: 30 µM
# [9] = target: Chromo domain-containing protein 1 (Saccharomyces cerevisiae (strain ATCC 204508 / S288c) (Baker's yeast)) (UniProt P32657); assay: ScCHD-1 Enzyme Inhibition Assay; type: functional; conditions: 30 µM; also: in the data most compounds retested in dose-response had high values
# Sequence of Chromo domain-containing protein 1 (Saccharomyces cerevisiae (strain ATCC 204508 / S288c) (Baker's yeast)) (P32657 whole entry, the tested form may be a part): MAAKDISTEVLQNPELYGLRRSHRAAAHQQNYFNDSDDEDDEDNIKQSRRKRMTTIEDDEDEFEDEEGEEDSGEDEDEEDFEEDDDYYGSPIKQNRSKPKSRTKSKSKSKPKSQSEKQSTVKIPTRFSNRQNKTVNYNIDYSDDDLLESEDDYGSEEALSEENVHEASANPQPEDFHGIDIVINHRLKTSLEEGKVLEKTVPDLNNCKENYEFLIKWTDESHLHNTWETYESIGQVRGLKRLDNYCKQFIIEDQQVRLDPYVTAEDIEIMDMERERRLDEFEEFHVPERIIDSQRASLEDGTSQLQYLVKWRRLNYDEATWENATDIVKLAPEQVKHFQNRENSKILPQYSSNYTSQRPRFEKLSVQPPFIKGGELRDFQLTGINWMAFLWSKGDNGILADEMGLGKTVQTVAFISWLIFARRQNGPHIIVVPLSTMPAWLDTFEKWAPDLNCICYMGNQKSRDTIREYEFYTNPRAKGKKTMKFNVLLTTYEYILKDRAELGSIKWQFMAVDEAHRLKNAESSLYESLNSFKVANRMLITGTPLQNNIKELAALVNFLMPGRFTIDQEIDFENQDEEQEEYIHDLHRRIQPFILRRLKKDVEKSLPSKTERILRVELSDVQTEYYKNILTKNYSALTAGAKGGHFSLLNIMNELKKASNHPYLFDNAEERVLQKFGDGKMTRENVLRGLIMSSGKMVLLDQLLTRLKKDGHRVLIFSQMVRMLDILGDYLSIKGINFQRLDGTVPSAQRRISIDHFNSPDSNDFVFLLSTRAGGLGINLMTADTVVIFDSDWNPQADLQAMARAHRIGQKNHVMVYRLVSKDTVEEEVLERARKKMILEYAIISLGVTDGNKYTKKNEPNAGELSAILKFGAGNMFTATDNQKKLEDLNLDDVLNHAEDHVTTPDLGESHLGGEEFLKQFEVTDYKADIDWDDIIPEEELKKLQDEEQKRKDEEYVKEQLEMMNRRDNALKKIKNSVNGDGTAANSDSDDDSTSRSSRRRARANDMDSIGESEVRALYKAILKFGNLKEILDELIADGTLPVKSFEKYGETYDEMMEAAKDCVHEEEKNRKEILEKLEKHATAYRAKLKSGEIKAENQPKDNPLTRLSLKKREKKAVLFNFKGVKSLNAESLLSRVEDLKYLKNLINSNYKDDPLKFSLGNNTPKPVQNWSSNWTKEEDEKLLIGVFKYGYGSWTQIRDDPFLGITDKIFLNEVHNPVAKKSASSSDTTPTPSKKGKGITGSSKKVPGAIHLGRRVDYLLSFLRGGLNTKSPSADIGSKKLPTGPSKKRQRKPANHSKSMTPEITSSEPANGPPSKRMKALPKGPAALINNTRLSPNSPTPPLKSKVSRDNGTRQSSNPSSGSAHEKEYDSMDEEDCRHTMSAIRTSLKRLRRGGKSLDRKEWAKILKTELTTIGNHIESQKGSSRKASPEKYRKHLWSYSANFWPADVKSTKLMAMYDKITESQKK
# Sequence of Sialic acid-binding Ig-like lectin 9 (Homo sapiens) (Q9Y336 whole entry): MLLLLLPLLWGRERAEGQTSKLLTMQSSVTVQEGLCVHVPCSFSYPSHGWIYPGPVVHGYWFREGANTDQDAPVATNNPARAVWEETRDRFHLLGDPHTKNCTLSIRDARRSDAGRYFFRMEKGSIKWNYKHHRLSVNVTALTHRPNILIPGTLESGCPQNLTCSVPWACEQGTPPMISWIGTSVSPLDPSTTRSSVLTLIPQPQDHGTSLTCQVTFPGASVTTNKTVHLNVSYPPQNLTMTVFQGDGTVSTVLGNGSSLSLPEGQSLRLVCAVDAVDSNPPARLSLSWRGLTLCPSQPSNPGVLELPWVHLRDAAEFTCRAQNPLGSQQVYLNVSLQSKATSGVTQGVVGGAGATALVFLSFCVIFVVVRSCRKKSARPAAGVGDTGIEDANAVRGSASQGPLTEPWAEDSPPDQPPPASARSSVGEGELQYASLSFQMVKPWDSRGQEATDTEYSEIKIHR
# Sequence of Protein translocase subunit SecA (Escherichia coli (strain K12)) (P10408 whole entry): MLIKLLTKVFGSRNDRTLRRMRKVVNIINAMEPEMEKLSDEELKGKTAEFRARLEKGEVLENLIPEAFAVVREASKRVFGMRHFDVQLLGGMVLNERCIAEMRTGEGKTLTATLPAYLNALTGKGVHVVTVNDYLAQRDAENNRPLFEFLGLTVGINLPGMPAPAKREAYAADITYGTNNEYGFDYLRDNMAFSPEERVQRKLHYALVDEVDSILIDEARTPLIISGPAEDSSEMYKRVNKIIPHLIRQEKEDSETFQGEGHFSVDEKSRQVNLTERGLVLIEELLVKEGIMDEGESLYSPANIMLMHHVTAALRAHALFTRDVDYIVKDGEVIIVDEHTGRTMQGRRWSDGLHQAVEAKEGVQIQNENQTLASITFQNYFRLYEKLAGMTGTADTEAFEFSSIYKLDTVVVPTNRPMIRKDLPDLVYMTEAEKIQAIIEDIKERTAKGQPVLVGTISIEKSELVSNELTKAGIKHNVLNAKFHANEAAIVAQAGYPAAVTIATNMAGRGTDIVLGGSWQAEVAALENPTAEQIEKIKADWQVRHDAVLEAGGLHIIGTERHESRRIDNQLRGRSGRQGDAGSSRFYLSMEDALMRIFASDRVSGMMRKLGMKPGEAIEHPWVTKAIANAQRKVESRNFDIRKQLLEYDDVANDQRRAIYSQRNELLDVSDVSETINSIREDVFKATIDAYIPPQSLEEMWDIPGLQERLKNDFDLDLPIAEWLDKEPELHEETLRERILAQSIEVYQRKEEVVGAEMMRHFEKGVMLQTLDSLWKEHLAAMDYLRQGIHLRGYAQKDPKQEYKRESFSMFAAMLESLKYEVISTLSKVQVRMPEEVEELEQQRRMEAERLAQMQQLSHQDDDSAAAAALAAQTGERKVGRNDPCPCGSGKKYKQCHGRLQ
SMILES,Percent Effect [1] [%],Percent Effect [2] [%],Percent Effect [3] [%],Percent Effect [4] [%],Percent Effect (Trypanosoma cruzi) [%],Percent Effect [5] [%],Percent Effect [6] [%],Percent Effect (Homo sapiens) [%],Percent Effect [7] [%],Percent Effect [8] [%],Percent Effect [9] [%]
COCCOc1ccc(NC(=O)N2CCCC2c2ccncc2)cn1 (stereo unspecified),-2.75,0,2.9,5.29,2.64,-1.47,12.8,11.5,1.91,0,-22.2
COc1ccc(C(=O)N2CCCC2c2ccco2)cc1OC (stereo unspecified),2.38,2.6,-1.48,-11.9,-4.24,-1.94,14.8,9.23,3.17,8.97,-10.7
CC(C)C(=O)NC1CCN(Cc2cccc3c2OCCO3)CC1,-2.08,-1.27,4.8,0.497,-2.36,3.66,-2.06,17.1,2.08,-2.53,-21.1
O=C(NCc1ccccc1)c1nnc2ccc(N3CCOCC3)cc2n1,-4.99,-1.33,67.7,2.19,-3.73,-10.4,14.1,4.89,6.35,7.69,-13.2
CCOc1cccc(C(=O)N2CCN(c3nccc(OC)n3)CC2)c1,-7.2,5.26,10.4,-5.48,-7,1.8,6.51,16.4,-1.48,1.24,-2.73
Cc1oncc1C(=O)N1CCC2(CC1)CC(c1ccccc1)C(=O)N2C (stereo unspecified),-3.51,-16,-4.85,1.07,3.28,-47.1,7.69,-5.26,-37.5,-62.5,-5.13
O=C(CN1CCN(CC(O)C2CC2)CC1)NCc1ccc(F)cc1 (stereo unspecified),-3.06,10.4,6.87,0.218,4.83,9.68,13.1,22.2,8.47,19.2,-7.59
CN(C)C(=O)CNC(=O)Nc1cccc(Cl)c1SC(F)F,-3.28,1.39,2.42,11.5,-7.09,1.77,1.05,-0.391,1.05,-2.56,0.00979
Cc1cc(C)n(C2CCCN(C(=O)c3ccc(NC4CC4)nc3)C2)n1 (stereo unspecified),-6.18,7.79,5.88,2.52,-4.6,1.05,7.52,16.1,4.76,9.41,-13.5
CC(C)c1nnc(NC(=O)NCc2ccnc(N(C)C)c2)s1,0.949,8.86,3.28,-0.716,-2.77,8.39,15.8,30.7,1.04,7.59,-17.6
CCN(C(=O)CCCOc1ccccc1F)c1ccncc1,-5.32,18.4,-2.56,5.73,5.36,-20.1,10.1,11.9,5.32,7.79,-5.44
CC(=O)N1CCN(Cc2csc(-c3cnn(C)c3)n2)CC1,-5.28,7.89,-1.26,6.08,9.21,-1.53,2.17,3.43,4.41,9.76,-7.33
COCc1nc(CN2CCC3(CCCO3)CCC2=O)no1 (stereo unspecified),-7.29,5.33,-4.46,6.25,7.3,-2.6,12,10.4,6.01,3.7,-5.51
CC(C)n1ncc2c1NC(=O)CC21C(=O)Nc2c(Cl)cc(Cl)cc21 (stereo unspecified),-1.94,6.67,3.17,6.18,-0.197,-9.33,1.29,13.3,2.12,10.3,-4.48
Cc1cn2c(n1)CCC(NC(=O)CCC(F)(F)F)C2 (stereo unspecified),-7.86,-7.89,-7.17,16.2,5.51,0.36,3.64,-6.31,3.45,16.1,-6.39
CCn1ncnc1C(C)NC(=O)C1CCN(C(=O)COC)CC1 (stereo unspecified),-7.01,8.11,-1.09,0.673,-0.489,4.22,9.19,1.26,10.8,18.5,-2.43
CN1[C@H](Cn2cncn2)C[C@@H]2CN(Cc3cccc(C#N)c3)CC[C@@H]21,-1.53,13.5,-0.719,-6.04,0,-2.5,15,-2.04,9.9,13.4,2.31
CCc1nc(CN2CCCN(C(=O)C(C)n3ccnc3)CC2)cs1 (stereo unspecified),-2.92,5.2,3.99,3.63,3.75,-5.69,21.1,-7.97,5.83,9.76,-4.4
CC1=NN(c2ccc(C(=O)N3CCCC(n4ccnc4)C3)cc2)CC1 (stereo unspecified),-5.1,10.1,-5.15,0.444,9.35,-1.9,-1.06,15.8,10.3,16.5,-6.17
CCCn1nc2c(cc1=O)CN(CCCS(N)(=O)=O)CC2,-1.13,0,-142,6.58,-3.3,6.01,12.1,-3.47,-1.48,-8.64,-2.91
CCC(=O)NCc1cc(Br)ccc1OC(F)F,-4.17,8,-2.35,7.52,3.41,1.04,13.6,-8.01,9.29,18.5,-6.17
